A selection: hits, their analogues and other compounds. The true share with any hit is near 28%.
CYP2C19 inh – inhibitors of human CYP2C19; inhibition, % at 5 µM; CYP2C19 Supersomes, luciferin-H EGE luminescence, 30 min; actives 21% (n = 96,000); P33261;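 active = CYP2C19 inhibition above a set limit at 5 µM in the primary screen, cut at about 50% in these data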;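 note: plate controls were negative control wells for no effect and 2.5 mM tranylcypromine positive control for full effect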
Plk1 PBD FP – blocks phosphopeptide binding to human Plk1 polo box domain; inhibition, %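 (tested at about 20 µM)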; actives 0.13% (n = 97,000); P53350; Plk1 PBD phosphopeptide binding, fluorescence polarization; in the data active = inhibition above about 34%, passing the limit was not always enough
Target sequence (P53350 whole entry, looked up, the tested form may be a part): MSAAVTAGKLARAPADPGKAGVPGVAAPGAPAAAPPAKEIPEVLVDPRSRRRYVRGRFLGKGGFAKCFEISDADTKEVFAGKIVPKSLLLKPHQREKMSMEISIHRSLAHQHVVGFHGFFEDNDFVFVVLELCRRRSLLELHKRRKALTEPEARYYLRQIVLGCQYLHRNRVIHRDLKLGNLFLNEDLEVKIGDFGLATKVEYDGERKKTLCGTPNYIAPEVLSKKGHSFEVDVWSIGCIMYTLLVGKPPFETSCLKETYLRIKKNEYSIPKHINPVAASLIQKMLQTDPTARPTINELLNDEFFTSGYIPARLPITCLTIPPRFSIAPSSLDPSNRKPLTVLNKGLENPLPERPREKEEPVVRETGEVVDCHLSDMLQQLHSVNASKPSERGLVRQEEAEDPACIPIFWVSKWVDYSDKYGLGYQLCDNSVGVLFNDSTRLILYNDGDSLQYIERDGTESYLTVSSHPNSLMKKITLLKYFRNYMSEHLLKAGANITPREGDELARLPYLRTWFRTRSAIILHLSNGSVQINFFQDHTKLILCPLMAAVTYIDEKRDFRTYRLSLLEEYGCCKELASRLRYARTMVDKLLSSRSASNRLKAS
CYP2C9 act – increases human cytochrome P450 2C9 activity; AID 1024; P11712; actives 1.4% (n = 96,000); activation factor at 5 µM; recombinant CYP2C9, luciferin-H conversion, luminescence; stronger effect = higher value; factor 1 = untreated enzyme, 0 = blocked;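 active = activation factor of 2 or more for CYP2C9 at a 5 µM dose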;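 note: 0 = sulfaphenazole-blocked wells and 1 = vehicle-only wells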
CYP2C19 activ – increases human CYP2C19 enzyme activity. recombinant CYP2C19, luciferin-H EGE luminescence; stronger effect = higher value; 0 = fully inhibited enzyme, 1 = untreated enzyme. activation factor at 5 µM. 96,000 tested, under 10 active. P33261. AID 1025;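 active = activation factor of at least 2 at 5 µM in the primary screen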;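 note: 0 = wells with 2.5 mM tranylcypromine and 1 = vehicle-only wells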
PLK1 kinase inh – blocks human PLK1 kinase activity | P53350 | recombinant PLK1 kinase, TR-FRET peptide phosphorylation | actives 0.53% (n = 97,000) | inhibition, % at 10 µM;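 active = inhibition of 50% or more in the single-concentration screen; inactive = inhibition below 50%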;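 note: 0% = DMSO max control and 100% = H-89 dihydrochloride min control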
CYP2C9 inhib – inhibitors of human CYP2C9 | actives 20% (n = 96,000) | CYP2C9 Supersomes, luciferin-H conversion, luminescence | inhibition, % at 5 µM;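 active = blocking of liver enzyme CYP2C9 beyond about 50% at 5 µM, limit read from the data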
Starred values were filed as active, the others as inactive; . = no result given.

SMILES	CYP2C19 inh	Plk1 PBD FP	CYP2C9 act	CYP2C19 activ	PLK1 kinase inh	CYP2C9 inhib
COc1cc(CN2CCN(S(=O)(=O)c3ccc(F)cc3)CC2)cc(OC)c1OC	84*	10	0.5	0.2	1	47
Cc1nc2scc(-c3ccccc3)c2c(=O)n1/N=C/c1ccco1	7	.	0.8	0.9	.	16
O=[N+]([O-])c1cc(C(F)(F)F)ccc1NCCNC(=S)Nc1ccc(Cl)cc1	35	1	0.3	0.6	2	68*
O=S(=O)(NCC1CCCO1)c1cccc(S(=O)(=O)N2CCCC2)c1 (stereo not given)	8	-15	1	0.9	-1	1
O=C(CSc1nc2ccccc2[nH]1)Nc1ccccc1F	64*	-9	0.2	0.4	0	84*
COc1cc(-c2nn3c(Cc4ccccc4)nnc3s2)cc(OC)c1OC	53*	12	0.3	0.5	-16	70*
O=C(c1ccccc1)n1nnc2ccccc21	-18	-3	1.3	1.2	-3	-26
Cc1cc(NC(=O)CCCOc2ccc(Cl)cc2Cl)no1	-4	.	0.8	1	.	16
CCCc1ccc(-c2cc(NC(=O)CSc3n[nH]c(N)n3)n(-c3ccccc3)n2)cc1	33	0	0.4	0.7	-17	58*
O=C(c1ccc(S(=O)(=O)N2CCCC2)cc1)N1CCCc2ccccc21	97*	-10	0.1	0	-10	88*
Cn1c(=O)[nH]c(=O)c2c1nc(N1CCCCC1)n2CCCSc1nc2ccccc2s1	.	-2	.	.	-11	.
O=C(O)c1cc(-c2ccco2)nc2ccc(Br)cc12	-20	.	1	1.2	.	-2
CCN=C1SC(CC(=O)Nc2ccccc2)C(=O)N1CC (stereo not given)	34	-11	1	0.7	-15	-1
Cc1cc2nn(-c3cccc4ccccc34)nc2cc1N	31	-6	0.4	0.7	2	58*
CCCn1c(SCC(=O)N2CCCc3ccccc32)nc2c1c(=O)n(C)c(=O)n2C	31	5	0.2	0.7	-13	79*
COc1ccc(C(NC(=O)CNC(C)=O)C(=O)Nc2ccc3c(c2)OCCO3)cc1 (stereo not given)	16	-16	0.9	0.8	-2	5
CCOC(=O)Cc1cc(OC)c(OC)cc1Cc1cc(OC)c(OC)cc1CC(=O)OCC	55*	-2	0.8	0.4	-9	23
O=S(=O)(Cc1ccccc1)N1CCN(C2Cc3ccccc3C2)CC1	4	-7	1.2	1	-2	-21
CN(C1CCCCC1)S(=O)(=O)c1ccc(S(=O)(=O)N2CCN(C(=O)c3ccccc3F)CC2)cc1	8	4	1	0.9	2	4
Cc1ccc(NC(=O)CSc2nnc(-c3cnccn3)n2-c2ccccc2)cc1	8	-14	1	0.9	-11	-1
Oc1ccc2ccccc2c1C=Nc1cc(C(F)(F)F)ccc1N1CCCC1	-1	-10	0.7	1	-17	30
CCOC(=O)c1[nH]c2ccc(C)cc2c1N=CN(CC)CC	1	18	1	1	-13	-2
C=C(C)CN(CC)c1nc(N)c(C#N)c(CC#N)c1C#N	6	-8	0.7	0.9	5	29
COc1ccccc1OC(=O)c1ccc(SC)cc1OC	46	8	0.8	0.5	-3	23
CCOC(=O)CS(=O)(=O)c1nc(-c2ccccc2)cc(C(F)(F)F)n1	45	-11	0.4	0.5	-3	59*
SMILES	CYP2C19 inh	Plk1 PBD FP	CYP2C9 act	CYP2C19 activ	PLK1 kinase inh	CYP2C9 inhib
O=C(NCc1cccs1)C1CCCN(S(=O)(=O)c2cccc3cccnc23)C1 (stereo not given)	30	0	4.2*	0.7	3	-322
Cc1ccc(CNS(=O)(=O)NCc2ccccc2)cc1	77*	8	1.1	0.2	-3	-8
CCOC(=O)C(C)n1cnc2c(nnn2Cc2ccc(Cl)cc2)c1=O (stereo not given)	21	-4	2.5*	0.8	-10	-147
C=CCN(C(=O)Cn1nnc2ccccc21)C(C(=O)NCCOC)c1ccc(OC)cc1OC (stereo not given)	-11	-13	1.1	1.1	-8	-11
CC(C)C(C)(C#N)NC(=O)CSc1nc2scc(-c3ccco3)c2c(=O)n1-c1ccccc1 (stereo not given)	24	-14	0.5	0.8	-11	55*
COC(=O)c1ccc(NC(=O)CSCc2ccc(C)cc2)cc1	75*	-8	0.1	0.2	-33	90*
C/C(CCc1ccc2c(c1)OCO2)=N\N=C(/N)SC1CC(=O)N(c2ccc(Cl)cc2)C1=O (stereo not given)	24	-8	0.5	0.8	2	55*

Screening data: PubChem BioAssay, several laboratories
